Where “and” joins values, the source holds several entries; their conditions need not be identical. Equal entries are not always repeated. About 64,000 (15%) of roughly 420,000 compounds were called active. Not shown: some 27% with an inconclusive outcome. Calls follow the shape of the dose curve; as a rule, active = well fitted inhibition curve with a large enough effect; inconclusive = small, poorly fitted or top-dose-only effect; inactive = flat fitted curve, though single readings scatter. These entries were drawn from the full list. A call without a number means that no potency is given here. Peptide text beside a SMILES is read from it. * marks the point of attachment. Bz = O=C(c1ccccc1)*
assay: qHTS for Inhibitors of human tyrosyl-DNA phosphodiesterase 1 (TDP1): qHTS in cells in absence of CPT; conditions: DT40 Tdp1-/- hTDP1 cells, no CPT, ATP luminescence, 48 h; activity change, negative = growth inhibition: at 46.2 µM (top of the series); also: nearly all actives have a fitted effect of over 55% in size
Method in brief: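 Chicken DT40 Tdp1-/- cells stably complemented with human TDP1 were seeded at 400 cells/well with DMSO in place of 20 nM camptothecin. After compound pinning, cells grew at least 48 hr at 37 °C; viability read by CellTiter-Glo luminescence.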
Potency is read from the fitted curve at half-maximal effect.

Compound | Potency
CCOC(=O)c1cc(=O)c2ccc(OCc3ccccc3)cc2o1 | inactive
CCCNC(=O)C1CC(=O)N(c2ccc(OCC(=O)Nc3cccc(C)c3C)cc2)C1 (centres undefined) | inactive
NNC(=O)c1cnn(-c2ccccc2)c1C(F)(F)F | inactive
CN1CCN(NC(=O)Nc2ccc(Br)cc2)CC1 | inactive
COc1ccccc1OCCCCCCN1CCN(C)CC1 | inactive
O=S(=O)(c1ccccc1)N(CC(O)CN1CCCCC1)c1ccccc1 (centres undefined) | inactive
COc1ccc(CNC(=O)c2cc3c(=O)[nH]c4ccc(C)cc4c3s2)c(OC)c1 | 20.6 µM (active)
C=CCc1cccc2cc(C(=O)NC3CCCC3)c(=O)oc12 | inactive
COc1ccccc1NC(=O)CSc1nnc(CNC(=O)c2ccccc2F)o1 | inactive
O=C(c1cc(C(=O)N2CCN(c3ccc(F)cc3)CC2)cc([N+](=O)[O-])c1)N1CCN(c2ccc(F)cc2)CC1 | 4.61 µM (active)
COc1ccccc1C(=O)OCC(=O)NCCNC(=O)COC(=O)c1ccccc1OC | inactive
COc1ccc(Cl)cc1NS(=O)(=O)c1cccc(C(=O)NC2CCC(O)CC2)c1 (centres undefined) | inactive
CC(=O)c1ccc(NC(=S)N(Cc2ccccc2)C(C)C2CC2)cc1 (centres undefined) | inactive
COc1ccc(CCNS(=O)(=O)c2ccc(C(=O)NCc3ccco3)cc2)cc1OC | inactive
Cc1ccc(NC(=O)CN(C)C(=O)Cn2nnc(-c3ccccc3)n2)cc1 | inactive
CCOc1ccc(CCNC(=O)COC(=O)C2CCN(c3ccc(C(F)(F)F)cn3)CC2)cc1OCC | inactive
Cc1nn(-c2ccccc2)c(=O)c2noc(C)c12 | inactive
Cc1cc[n+](-c2[nH]c(=O)sc2/C=N/NC(=O)c2ccccc2[O-])cc1C | inactive
O=C(Nc1cccc(Br)c1)c1ccc2snnc2c1 | inactive
Cc1cc(F)ccc1NC(=O)C(C)n1c2ccccc2c2nc(=O)cc(C)n21 (centres undefined) | inactive
COC(=O)c1ccc(CNC(=O)c2ccc3oc(C(C)C)nc3c2)cc1 | inactive
CCOC(=O)c1c(C)n(S(=O)(=O)c2ccc(C)cc2C)c2ccc(NS(=O)(=O)c3ccc(C)cc3C)cc12 | 20.6 µM (active)

Compound | Potency
O=C(O)Cc1ccc(-c2ccccc2)cc1 | inactive
Cc1ccc2nc(NCCCNC(=O)c3cnccn3)c(C#N)cc2c1 | inactive
CCOC(=O)c1csc(CCNC(=O)c2oc3c(Cl)cc(C)cc3c2C)n1 | 20.6 µM (active)
Cc1cccc(C(=O)NCc2nnc(SC(C)C(=O)Nc3nnc(C)s3)n2C)c1 (centres undefined) | inactive
COc1cccc(C2Nc3cccc4cccc(c34)N2)c1 | inactive
O=C(CN1CCc2cc3c(cc2C1)OCCCO3)Nc1ccccc1 | 25.9 µM (active)
COc1ccc(C)cc1NC(=O)NCCCCc1ccccc1 | inactive
O=C(NNC(=S)NC1CC2CCC1C2)c1ccc(Cl)cc1 (centres undefined) | 23.1 µM (active)
COc1ccc(C2CC(=O)NC(=O)C2)cc1 | inactive
CCOc1cc(C(=S)N2CCOCC2)ccc1OS(=O)(=O)c1ccc(Br)cc1 | 20.6 µM (active)
Cc1ccc(Cl)cc1N1CCN(S(=O)(=O)c2cc3[nH]c(=O)c(=O)[nH]c3cc2C)CC1 | inactive
Cc1ccc(NC(=O)C(c2ccccc2)N2CCN(C(=O)c3ccco3)CC2)cc1 (centres undefined) | inactive
Cc1cc(-c2ccc(C)c(S(=O)(=O)NCCCN(Cc3ccccc3)C(C)C)c2)on1 | 13 µM (active)
CCC(C)(C)NC(=O)CN(C(=O)CCC(=O)Nc1cc(C)ccn1)c1ccc2c(c1)OCCO2 | inactive
N#C/C(=C(/O)COc1cccc2ccccc12)c1nc2ccccc2[nH]1 | inactive
O=C(CSc1nnc(-c2ccncc2)n1C1CCCCC1)Nc1ccccc1 | inactive
O=C(Nc1ccc(C(=O)O)cc1)/C(=C\c1ccccc1)NC(=O)c1ccc(Br)cc1 | inactive
Cc1ccc(-n2cc3ccc([N+](=O)[O-])cc3n2)cc1 | 16.4 µM (active)
COC(=O)c1ccccc1NC(=O)CN(Cc1ccc(Cl)cc1)S(C)(=O)=O | inactive
CCCCn1c(=S)[nH]c2ncccc2c1=O | inactive
CCc1c(Nc2ccccc2C)nc(N)[nH]c1=O | inactive
Cc1ccc(CNC(=O)C2CCCN2S(=O)(=O)c2ccc3c(c2)C(C)(C)C(=O)N3C)cc1 (centres undefined) | inactive

Compound | Potency
COc1ccc(C(CNC(=O)c2ccc(S(=O)(=O)Nc3ccccc3F)cc2)N(C)C)cc1 (centres undefined) | inactive
O=C(NCc1ccc2c(c1)OCO2)c1c(-c2ccsc2)sc2ccccc12 | 14.6 µM (active)
CCOc1cccc(/C(O)=C2/C(=O)C(=O)N(CCOC)C2c2ccncc2)c1 (centres undefined) | inactive
CCNc1nc(-c2cc3ccccc3o2)cs1 | inactive
O=C(Nc1ccccc1Cl)/C(Cl)=C(\Cl)S(=O)c1ccccc1 (centres undefined) | 0.206 µM (active)
S=C(NCCc1ccccc1)NCC1CCCO1 (centres undefined) | 23.1 µM (active)
CCOc1ccc(S(=O)(=O)N2CCC(C(=O)NCC(=O)Nc3cccc(Cl)c3C)CC2)cc1 | inactive
COc1ccccc1C(=O)NCCC(=O)NCC(c1ccco1)N1CCCCC1 (centres undefined) | inactive
CCOc1ccc(S(=O)(=O)N2CCC(C(=O)OCc3ccc(OC)cc3)CC2)cc1 | inactive
N#C/C(=C(/O)COC(=O)COc1ccc(Cl)cc1)c1nc2ccccc2[nH]1 | 4.61 µM (active)
O=C(OC1CC2CC1[C@H]1CCCCN1C2=O)N1CCOCC1 (some centres undefined) | inactive
CCOc1ccc(-c2cc3c(=O)n(CC(=O)NCc4ccc(OC)cc4)ccn3n2)cc1 | inactive
CC(C)CCN(C(=O)Nc1ccc(Cl)c(Cl)c1)C(C)c1cccs1 (centres undefined) | 18.4 µM (active)
Cc1nc2c(-c3ccc(F)cc3)c(C)nn2c(C)c1CCC(=O)N1CCN(c2ccccn2)CC1 | inactive
COc1ccc(NC(=O)C(=O)NCc2ccco2)cc1 | inactive
O=C(CSc1nnc(-c2ccncc2)o1)NCc1ccc(Cl)cc1 | inactive
COc1ccc(CNC(=O)CC2Oc3ccc(C)cc3NC2=O)cc1 (centres undefined) | inactive
NC(=O)CSc1nnc(NC(=O)c2ccc(Br)o2)s1 | inactive
Cc1ccc(-c2cc(C(=O)N3CCc4ccccc4C3)no2)cc1 | inactive
COc1ccc(-n2c(SC)nc(O)cc2=O)cc1 | inactive
Cc1cc(C)c(C#N)c(SCC(=O)NN2CC(=O)N(c3ccccc3F)CC2=O)n1 | inactive
COCc1c(C(=O)NC2CCCCC2)cnn1-c1nccc(-c2ccccc2OC)n1 | inactive

Compound | Potency
COc1ccc(C(=O)Nc2ccc(C3(C#N)CCCC3)cc2)cc1OC | 23.1 µM (active)
OC(CNCc1ccc2c(c1)OCO2)COc1ccccc1 (centres undefined) | inactive
Cc1ccc2c(c1)NCC(C(=O)NC1CCC(C)CC1)O2 (centres undefined) | inactive
Cc1cccc(N2C(=O)SC(N(CC(=O)O)c3cccc(C)c3)C2=O)c1 (centres undefined) | inactive
COc1ccccc1CNC(=O)CS(=O)(=O)c1cccc2nsnc12 | inactive
CC(Cc1cccs1)NC(=O)NC1CCCCC1 (centres undefined) | inactive
COc1ccc(C)cc1N(C)C(=O)c1coc(=O)c2ccccc12 | inactive
Cc1ccc(C(CC(=O)O)Nc2nc(N3CCCCC3)nc(N3CCCCC3)n2)cc1 (centres undefined) | inactive
Cc1ccc(N(C(=O)Cc2cccs2)C(C(=O)NCC2CCCO2)c2ccncc2)cc1 (centres undefined) | inactive
CN(C)C(=O)c1ccc(NC(=O)COC(=O)c2cc3c(s2)CCCCC3)cc1 | inactive
Cc1cc(N2C(=O)C(=O)/C(=C(/O)c3ccccc3)C2c2cccc(Br)c2)no1 (centres undefined) | inactive
N#CCCN(CCC#N)c1nnc(-c2ccccc2)s1 | inactive
NC(=O)C1CC=CCC1C(=O)OCC(Cl)=C(Cl)Cl (centres undefined) | inactive
CCN(CC)S(=O)(=O)c1ccc(Cl)c(C(=O)NCCN2CCOCC2)c1 | inactive
CN1CCN(C(CNS(=O)(=O)c2cccs2)c2cccnc2)CC1 (centres undefined) | inactive
CCc1ccc(CNC(=O)C2CCN(c3nn4cc(-c5ccc(F)cc5)nc4s3)CC2)cc1 | inactive
CCc1ccc2nc3sc(C(=O)Nc4nnc(CC)s4)c(N)c3cc2c1 | 18.4 µM (active)
N#Cc1ccc(-c2ccc3nccn3c2)cc1 | inactive
Cc1nc2ccc(C(=O)N3CCN(c4ccccc4)CC3)cc2s1 | inactive
CCN1CCC(O)(/C=C/c2ccc(C)cc2)C(C(=O)/C=C/c2ccc(C)cc2)C1 (centres undefined) | 4.61 µM (active)
Cc1ccc(NS(=O)(=O)c2ccc(N/N=C/c3ccccc3OCC(=O)O)c([N+](=O)[O-])c2)c(C)c1 | inactive
CC(C)(C)OC(=O)N1CCN(C(=O)c2[nH]c(C(F)(F)F)nc2-c2ccccc2)CC1 | inactive

Compound | Potency
CC1(C(=O)NS(=O)(=O)c2cccc(OC(F)F)c2)CCN1C(=O)C1CC1 (centres undefined) | inactive
CC(C)CNC(=O)c1cc(-c2ccc(Br)cc2)on1 | inactive
O=C(Nc1cccc(F)c1)N1C2CCC1CC(O)(c1cccnc1)C2 (centres undefined) | inactive
CCC(C)NC(=O)Cn1c(=O)n(-c2ccc(Cl)cc2)c(=O)c2c3c(sc21)CCCC3 (centres undefined) | inactive
O=C(NNC(=O)c1cccnc1)Nc1ccccc1 | inactive
CC(=O)c1ccc(N2CCN(C(=O)C3CCN(S(=O)(=O)c4ccc5c(c4)CC(C)N5C(=O)C4CC4)CC3)CC2)cc1 (centres undefined) | 4.11 µM (active)
Cc1ccc(-n2ncc3c(=O)n(Cc4cccc(C(F)(F)F)c4)cnc32)cc1C | inactive
COc1cccc(/C=N/NC(=O)c2[nH]nc3c2CCc2ccccc2-3)c1O | 2.91 µM (active)
Cc1cc(Oc2ccc(Cl)cc2)nc(SCC(=O)c2ccccc2)n1 | 23.1 µM (active)
CC1CN(C(=O)COC(=O)c2cccc(NS(=O)(=O)c3ccccc3)c2)CC(C)O1 (centres undefined) | inactive
CN(Cc1ccc(F)cc1)C(=O)CN1C(=O)c2ccccc2S1(=O)=O | inactive
O=C(c1cccs1)N(C(=O)c1cccs1)c1ccccn1 | inactive
CCc1nnc(NC(=O)CSc2nnnn2-c2cccc(C(C)=O)c2)s1 | inactive
CCn1c(SCc2cccc(C(=O)O)c2)nnc1-c1ccc(Cl)cc1 | inactive
O=C(O)c1cscn1 | inactive
Cn1c(=O)c2c(nc(NCc3ccccc3)n2CC(N)=O)n(C)c1=O | inactive
CC(CNC(=O)c1ccc(N)cc1)NC(=O)c1ccc(N)cc1 (centres undefined) | inactive
CCOC(=O)C1CCN(C(=O)C2CCN(S(=O)(=O)c3c(C)noc3C)CC2)CC1 | inactive
O=C(NC(Cc1ccccc1)C(=O)N1CCCC1C(=O)O)c1ccccc1 (stereo not drawn) (Bz-Phe-Pro-OH; configuration not given here) | inactive
Cc1ccc(C(=O)C[n+]2cc(-c3ccccc3)n3c2CCCCC3)cc1 | 3.16 µM (active) and 1.46 µM (active)
COc1ccc(Sc2nc(-c3ccccc3)ncc2OC)cc1 | inactive

— PubChem BioAssay AID686978 (National Center for Advancing Translational Sciences (NCATS), 2013)
